Experimental data as given in PubChem BioAssay AID720513 (Broad Institute, 2013).
Hit rate of the full screen: of about 2,100 compounds, about 480 (23%) were called active. Roughly 5% stayed inconclusive and do not appear here.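 Rule for the calls: active = fitted curve reaches 40% activation at or below the top valid concentration, in every replicate test; inconclusive = replicate tests disagree on the call; inactive = the rest, including activity in the opposite direction.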 Only a sample is shown. Potency and affinity values are given separately.

Test: activators raising PGC1a acetylation in cells, dose response, cell-based, cherry-picked samples, set 6 (AID 720513);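 note: cells made to overexpress flag tagged PGC1a plus GCN5 acetyltransferase by viral infection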
Conditions: U2OS PGC1a acetylation AlphaLISA, overnight, 0 = neutral, -100 = inhibitor control; series mostly up to 19.5 µM; activation (acetylation increase): at the top concentration

Activation (acetylation increase), inactive:
CC1CN(C(=O)COC(=O)[C@@H]2CC(O)CN2S(=O)(=O)c2ccc3c(c2)OCCO3)CC(C)O1 (stereo partly specified) 8.73%
CCn1c(C)c(C)c2cc(C(=O)NCCN3CCOCC3)ccc21 -19.1%
CN1C(C(=O)Nc2ccccn2)=C(O)c2sc(Cl)cc2S1(=O)=O 9.35%
CO[C@H]1CN(C)C(=O)c2cc(NS(C)(=O)=O)ccc2OC[C@H](C)N(C(=O)NC(C)C)C[C@H]1C 19.4%
C[C@@H]1CN([C@@H](C)CO)S(=O)(=O)c2ccc(C#CC3CCCCC3)cc2O[C@H]1CN(C)Cc1cccnc1 -47.2%
CN1CCN2c3ncccc3Cc3ccccc3[C@@H]2C1 11.6%
Fc1ccc(/C=C2\CCCC3=C2Nc2ncnn2C3c2ccc(F)cc2)cc1 (stereo unspecified) -95.2%
CC(C)(C)NS(=O)(=O)c1ccc(CCC(=O)N2CCOCC2)cc1 0.217%
CCC(=O)N[C@H]1CC[C@H](CCNC(=O)Nc2ccc(C(F)(F)F)cc2)O[C@H]1CO -29.5%
COc1cccc(CN2C[C@@H]3N[C@H](C2)C3c2ccc(-c3ccccc3OC)cc2)c1 (stereo partly specified) -2.92%
COc1cc(CN2C[C@@H]3N[C@H](C2)C3c2ccc(-c3ccccc3C)cc2)cc(OC)c1 (stereo partly specified) -95.4%
CC(C)c1ccc(-c2nnn(CC(=O)N3CCCCC3)n2)cc1 -13%
Cc1ccc(S(=O)(=O)N2CCCC2)cc1C(=O)O -7.65%
CN(C)CCCN(C(=O)CCOc1ccccc1)c1nc2ccc(F)cc2s1 -99%
CC(C)CC#Cc1cnc2c(c1)C(=O)N([C@@H](C)CO)C[C@@H](C)[C@H](CN(C)C(=O)c1ccccc1)O2 -31.3%
CC(C)[C@H](C)NC(=O)N(C)C[C@@H]1OCc2ccccc2-c2ccccc2C(=O)N([C@@H](C)CO)C[C@H]1C 15.2%
C[C@@H]1CN([C@@H](C)CO)C(=O)c2c(c3ccccc3n2C)-c2ccccc2CO[C@H]1CN(C)S(=O)(=O)c1ccsc1 -6.93%
CC(C)NC(=O)N(C)C[C@H]1Oc2c(NS(=O)(=O)c3cn(C)cn3)cccc2C(=O)N([C@@H](C)CO)C[C@@H]1C 16.2%
CCN(C(=O)COC(=O)/C=C/c1cccc(Cl)c1)c1c(N)n(Cc2ccccc2)c(=O)[nH]c1=O -4.91%
Clc1ccccc1OCCCCN1CCCC1 -20.9%
CO[C@H]1CN(C)C(=O)c2cc(NS(C)(=O)=O)ccc2OC[C@@H](C)N(C(=O)CC2CC2)C[C@H]1C -18.1%
CCOC(=O)CSc1nccc(N(C)C)c1C#N 4.27%
CC(NCc1cccs1)C(=O)NC1CCCCC1 (stereo unspecified) -2.99%
O=C(OCc1cnc(Cl)s1)c1cccs1 11.2%
CO[C@@H]1CN(C)C(=O)c2ccc(NC(=O)c3ccc(Oc4ccccc4)cc3)cc2OC[C@@H](C)N(C(C)=O)C[C@H]1C -36.3% [at 21 µM]
COc1ccc(S(=O)(=O)N(C)C[C@H]2Oc3ccc(NC(=O)CCN4CCOCC4)cc3C(=O)N([C@@H](C)CO)C[C@@H]2C)cc1 4.36% [at 21 µM]
O=C(Nc1ccc([N+](=O)[O-])cn1)c1ccc(Br)o1 -6.47%
CSCC[C@H](NC(=O)c1ccc(Br)o1)c1nnc2ccccn12 -1.9%
CC(=O)N(C)C[C@@H]1Oc2cc(-c3ccc(F)cc3)ccc2S(=O)(=O)N([C@H](C)CO)C[C@H]1C 35.3%
C[C@@H]1CN([C@@H](C)CO)C(=O)c2cccc(NC(=O)C3CCCCC3)c2O[C@@H]1CN(C)CC1CCCCC1 14.1%
O=C(Nc1cccc(Cl)c1)c1cncn1-c1ccc(F)cc1 4.8%
COc1cc(NC(=O)c2[nH]cnc2C(N)=O)cc(C(=O)Nc2cccc(C(F)(F)F)c2)c1 -110%
COc1cnc(-c2ccccn2)nc1Sc1ccc(C)cc1 26.8%
CCOC(=O)C1(Cc2cccc(Cl)c2)CCCN(C(=O)c2cccnc2)C1 (stereo unspecified) -5.9%
C[C@@H]1CN([C@@H](C)CO)C(=O)c2cc(NS(C)(=O)=O)ccc2O[C@@H](C)CCCCO[C@H]1CN(C)C(=O)Nc1ccc(F)cc1 36.6%
C[C@H]1CN([C@@H](C)CO)C(=O)c2cc(C#Cc3ccc(F)cc3)cnc2O[C@@H]1CN(C)C(=O)Nc1ccc(F)cc1 -7.59% [at 21 µM]
C[C@H]1CCCCO[C@@H](CN(C)C(=O)c2ccccc2)[C@@H](C)CN([C@@H](C)CO)C(=O)c2cc(NC(=O)Nc3ccc(F)cc3)ccc2O1 7.64%
C[C@H]1CN([C@@H](C)CO)C(=O)c2cc(-c3cncnc3)cnc2O[C@@H]1CN(C)C(=O)c1cccc(F)c1 25.1%
C[C@H]1CN([C@@H](C)CO)C(=O)CCCn2nncc2CO[C@@H]1CN(C)C(=O)c1ccc(N2CCN(C)CC2)cc1 5.03%
C[C@@H]1CN([C@H](C)CO)C(=O)c2cccc(NC(=O)c3nc4ccccc4s3)c2O[C@@H]1CN(C)C(=O)Nc1ccc(F)cc1 4.4%
CCOC(=O)CN1C(=N)N(c2nc(NC(C)C)nc(OC)n2)CC1=O 15%
CC1CCc2sc(C(=O)Nc3nnc(SCc4ccc(F)cc4)s3)cc2C1 (stereo unspecified) 2.39%
CCc1ccc(-c2cn3nc(-c4ccccc4)cnc3n2)cc1 8.74%
COCC(=O)Nc1ccc2c(c1)OC[C@H](C)N(C(=O)c1ccccc1F)C[C@H](C)[C@H](OC)CN(C)C2=O 20.8%
OC[C@@H]1[C@H](c2ccc(/C=C/c3ccccc3)cc2)[C@H]2CN(CCC(F)(F)F)CCCCN12 -58.3%
CCCCOc1ccc(CNC(=O)NS(=O)(=O)c2ccc(OCC(C)C)cc2)cc1 3.8%
CC(C)C#Cc1ccc2c(c1)O[C@@H](CN(C)Cc1ccccc1)[C@@H](C)CN([C@@H](C)CO)S2(=O)=O -67.6%
COc1ccc(-c2cc(C(=O)O)[nH]n2)cc1OC -8.64% [at 10 µM]
COc1ccc(-c2nc3ccccc3c(=O)o2)cc1OC -30.4%
Cc1ccc(C(=O)N2CCN(c3ncccn3)CC2)cc1 25.8%
O=C(Nc1ccc(N2CCN(Cc3ccccc3F)CC2)cc1)c1ccc([N+](=O)[O-])o1 -102%
N#Cc1cc(Oc2cccc3cccnc23)c(-n2nnc3ccccc32)cc1C#N -29.1%
O=C1CN(S(=O)(=O)Cc2ccccc2)C[C@@H]2[C@@H](c3ccc(C#Cc4cccc(F)c4)cc3)[C@@H](CO)N12 -26.7%
COC(=O)c1ccc(OC)c(OC2CCCC2)c1 6.85%
N#Cc1ccc(-c2ccc([C@@H]3[C@H]4CNC[C@@H]3N4Cc3ccc4c(c3)OCO4)cc2)cc1 -65%
O=C(Cc1cccnc1)N1CC(=O)N2[C@H](CO)[C@@H](c3ccc(C#CC4CCCCC4)cc3)[C@H]2C1 -1.38%
CCN(CC)C1CC(=O)N(c2ccc(Br)cc2)C1=O (stereo unspecified) 21%
COC(=O)c1cc(C(=O)N2CCN(c3cccc(Cl)c3)CC2)cc([N+](=O)[O-])c1 -24.1%
O=C(c1cc([N+](=O)[O-])ccc1N1CCCC1)N1CCCC1 22.3%
COc1cccc(NC(=O)N2CCN(c3cccc(C)c3)C(C)C2)c1 (stereo unspecified) 32.5%
COC(=O)[C@]1(Cc2ccccc2)N=C(c2ccc(OCCCO)cc2)O[C@@H]1c1ccccc1 24.2%
O=C(c1cccc(Cl)c1)N1CCN(c2ccc(N3CCOCC3)nn2)CC1 -16.9%
CCN1C(C#N)=C(C#N)N=C(C)CC1(C)C -8.91%
CC1(C(=O)Nc2cccc(C#N)c2)CCN1C(=O)CCc1ccccc1 (stereo unspecified) 27.8%
O=C1C=CCCN1S(=O)(=O)/C=C/c1ccccc1 -81.8%
COc1cc(CN2C[C@@H]3N[C@H](C2)C3c2ccc(/C=C/c3ccccc3)cc2)cc(OC)c1 (stereo partly specified) -94.1% [at 21 µM]
CO[C@H]1CN(C)C(=O)c2ccc(NC(=O)Nc3ccccc3F)cc2OC[C@@H](C)NC[C@@H]1C -2.58%
CC(=O)N(C1=C(N2CCOCC2)C(=O)c2ccccc2C1=O)c1ccc(C(=O)O)cc1 -16%
N#Cc1ccsc1NC(=O)CSc1nnc(NC2CC2)s1 1.26%
Cc1cc(C)c(C#N)c(SCC(=O)Nc2nnc(-c3ccccc3)s2)n1 12.3%
Cc1ccc2nc(C)cc(OCC(=O)O)c2c1 -0.665%
C[C@@H]1CN([C@H](C)CO)C(=O)c2cc(C#CC3CC3)cnc2O[C@H]1CN(C)C(=O)Nc1ccc(F)cc1 3.17%
Cc1[nH]c2ccc(C(C)C)cc2c1CC(=O)O 15.9%
CC(C)(C)c1ccc(OCCSc2nc3ccccc3n2CC(=O)O)cc1 6.13%
O=C(Nc1ccc(CN2CCOCC2)cc1)c1ccc(F)cc1 8.79%
COc1ccc2c(c1)c1nc3ccccc3nc1n2CC(=O)OC(C)C 9.95%
CC(C)(C)c1ccc(C(=O)NCCN2CCOCC2)cc1 12.6%
N=c1n(Cc2ccccc2)c2ccccc2n1CC(O)COc1ccc(Cl)cc1Cl (stereo unspecified) -106%
Cc1nnc(SCC(=O)N2CCC(c3noc4ccc(F)cc34)CC2)s1 -9.01%
CS(=O)c1nc(-c2ccc(Br)cc2)cc(-c2ccccc2)c1C#N (stereo unspecified) -102%
CN(C)CCCNc1cc(-c2ccccc2)nc2cc(-c3cccc(F)c3)nn12 9.3% [at 10 µM]
C=CCn1c(C)cc(C(=O)Cn2ncc(Cl)c(Cl)c2=O)c1C -99%
Cc1cc(C)c(S(=O)(=O)NCC2CCC(C(=O)NCc3ccc4c(c3)OCO4)CC2)c(C)c1 (stereo unspecified) 35.8%
Cc1noc(C)c1S(=O)(=O)Nc1ccc2c(c1)C(=O)N([C@H](C)CO)C[C@@H](C)[C@H](CN(C)Cc1ccc(C(F)(F)F)cc1)O2 6.91% [at 21 µM]
O=c1oc(-c2ccccc2)nc2sc3c(c12)CCC3 13.4%
CCOC(=O)c1c(C)n(C)c2cc(Br)c(O)c(O)c12 -26.6%
CCOC(=O)c1c2c(n(C)c1C)C(=O)C(=O)c1ccc(Br)cc1-2 -64%
O=C(Nc1ccc2c(c1)OCO2)N[C@H]1CC[C@H](CCNC(=O)C2CCC2)O[C@@H]1CO 20%
CCOC(=O)c1c(NC(=O)/C=C/C(=O)O)sc(C)c1-c1ccc(C(C)(C)C)cc1 -36.6%
CCOC(=O)c1c(NC(=O)c2c(Br)cnn2CC)sc(C)c1C 24.3%
CN1CCc2c(sc3c2c(NCc2ccco2)nc2nnnn23)C1 25.8%
